# Reference: PubChem BioAssay (EPA / NIEHS)
# Some structures have more than one record in an assay (separate samples or runs), and their calls can disagree. Active and inactive are the calls of the source. The calls were made as follows: active = hit-call score of the fitted dose curve at least 0.9, where 1 is the maximum; inactive = score below 0.9.
# Assay: CEETOX_H295R_PROG: CeeTox H295R High-throughput Steroidogenesis Assay for Progesterone (PROG) (AID 2283442);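 as to AC50: human H295R adrenal cells primed with 10 µM forskolin before dosing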
# Settings: actives raise or lower the signal
# Protocol: CEETOX_H295R is a cell-based, multiplexed-readout assay that uses H295R, a human adrenal gland cell line, with measurements taken at 48 hours after chemical dosing in a 96-well plate.CEETOX_H295R_PROG is one of 23 assay component(s) measured or calculated from the CEETOX_H295R assay. It is designed to make measurements of hormone induction, a form of inducible reporter, as detected with absorbance signals by HPLC-MS-MS technology.Data from the assay component CEETOX_H295R_PROG was analyzed into 1 assay endpoint. This assay endpoint, CEETOX_H295R_PROG, was analyzed with bidirectional fitting relative to DMSO as the negative control and baseline of activity. Using a type of inducible reporter, gain or loss-of-signal activity using HPLC-MS-MS was used to understand synthesis of Progesterone in H295R cell line at 48hr of chemical exposure. To generalize the intended target to other relatable targets, this assay endpoint is annotated to the steroid hormone intended target family, where the subfamily is progestagens.
# Cell culture and media preparation procedures were conducted in accordance with OECD Test No. 456 guidelines, with minor modifications. H295R cells (ATCC CRL-2128) were expanded for 5 passages and frozen in batches in liquid nitrogen. Prior to the steroidogenesis assay, H295R cells were thawed and passed at least 4 times. The maximum passage was 10. Cells were maintained in a 1:1 mixture of DMEM/F12 supplemented with 5ml/L ITS+ Premix (BD Bioscience) and 12.5 ml/L Nu-Serum (BD Bioscience). After seeding cells into 96-well plates at 50-60% confluency, cells were allowed to adhere overnight. Prior to chemical testing, culture medium was replaced with 175 uL medium containing 10 uM forskolin to stimulate steroidogenesis for 48 hours. Following prestimulation, forskolin medium was replaced with medium containing test chemical solubilized in DMSO (ensuring a final concentration of 0.1% DMSO). Test chemicals were incubated for 48 hours, then the medium was removed and split into 2 vials containing approximately 75uL each, and stored at -80 C prior to hormone analysis. For steroid quantification, media samples were shipped to OpAns, LLC (Durham, NC) on dry ice, and samples were thawed to room temperature prior to liquid-liquid extraction. Steroid hormones were extracted from media samples using methyl tertbutyl ether (MTBE). An extra derivatization with dansyl chloride was included for estrogen (estrone and estradiol) detection only. Steroid hormones were separated by HPLC, eluted using a reverse phase C18 gradient with electrospray positive ionization, followed by quantification by tandem mass spectrometry (MS/MS). Data were acquired on a MassHunter Workstation Acquisition version B03.01 (Agilent Technologies, Inc.) and processed using MassHunter Quantitative Analysis for QQQ. Accuracy was determined for each hormone analyte from 3 standards to determine upper and lower limits of quantification (ULOQ and LLOQ, respectively) using a 7-point standard curve. Precision and accuracy of the extraction and quantification methods were calculated as the percent relative standard deviation (%RSD) of the spiked standards and percent spiked standard recovered, respectively. The goal was to achieve 100% accuracy (i.e., recover all spiked-in standard at quantification with minimal loss during run time) and good precision (i.e., have %RSD <15% to ensure reproducibility). Test medium was removed following chemical exposure, and cell viability was evaluated in the same wells by MTT. MTT procedures were as follows: after removal of test medium, 500 uL of 0.5 mg/ml of 3-[4,5-dimethylthiazol-2-y]2,5-diphenyltetrazoliumbromide solution was added to the cells. Following a 4-hour incubation at 37 C and 5% CO2 to allow formazan-crystal formation, the MTT solution was removed and blue formazan salt crystals were solubilized using 500uL anhydrous isopropanol with shaking for 20 minutes. Absorbance was read at 570 and 650nm using a Packard Fusion microplate reader. […]
SMILES,AC50,outcome
c1ccc(OCCOc2ccccc2)cc1,14.3 µM (active),–
OCC=Cc1ccccc1,–,inactive
CCCc1ccc(O)cc1,–,inactive
CCCCCC(=O)O[C@]1(C(C)=O)CC[C@H]2[C@@H]3CCC4=CC(=O)CC[C@]4(C)[C@H]3CC[C@@]21C,4.56 µM (active),–
CC(C)(C)c1cccc(O)c1,–,inactive
C[C@]12CC[C@@H]3c4ccc(O)cc4CC[C@H]3[C@@H]1CC[C@@H]2O,5 µM (active),–
CC/C(=C(\c1ccccc1)c1ccc(OCCN(C)C)cc1)c1ccccc1,0.141 µM (active),inactive
CC(=N[Si](C)(C)C)O[Si](C)(C)C,–,inactive
CC(=O)c1ccc2ccccc2c1,–,inactive
COc1ccc2[nH]cc(CCNC(C)=O)c2c1,20 µM (active),–
OCCCO,–,inactive
CC(=O)C1=C(C)[C@@H]2C[C@@]3(C1)[C@H](C)CC[C@H]3C2(C)C,–,inactive
O=C(c1ccc(OCCN2CCCCC2)cc1)c1c(-c2ccc(O)cc2)sc2cc(O)ccc12,–,inactive
CC=CC(=O)C1=C(C)C=CCC1(C)C,–,inactive
C#C[C@]1(O)CC[C@H]2[C@@H]3CCc4cc(O)ccc4[C@H]3CC[C@@]21C,0.372 µM (active),–
c1coc(CNc2ncnc3nc[nH]c23)c1,–,inactive
O=C(OCc1ccccc1)c1ccccc1O,50 µM (active),–
CCCCCCCCCCCCN1CCOCC1,0.304 µM (active),–
